In paper PMC4336329 (PLoS ONE, 2015):
About 14,000 (4.5%) of roughly 310,000 compounds showed an effect of 50% or more. Effects have a minus sign here. For the sample, strong results were picked, then their nearest neighbours and some compounds at random.

Target: human ether-à-go-go-related gene (hERG) potassium channel (human, UniProt Q12809)
Assay: primary screen, population patch clamp on CHO cells stably expressing hERG; higher = less effect of the substance
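Further: peak tail current of the secondary pulse compared with the same well before compound.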

human ether-à-go-go-related gene (hERG) potassium channel, sequence (Q12809 whole entry, looked up): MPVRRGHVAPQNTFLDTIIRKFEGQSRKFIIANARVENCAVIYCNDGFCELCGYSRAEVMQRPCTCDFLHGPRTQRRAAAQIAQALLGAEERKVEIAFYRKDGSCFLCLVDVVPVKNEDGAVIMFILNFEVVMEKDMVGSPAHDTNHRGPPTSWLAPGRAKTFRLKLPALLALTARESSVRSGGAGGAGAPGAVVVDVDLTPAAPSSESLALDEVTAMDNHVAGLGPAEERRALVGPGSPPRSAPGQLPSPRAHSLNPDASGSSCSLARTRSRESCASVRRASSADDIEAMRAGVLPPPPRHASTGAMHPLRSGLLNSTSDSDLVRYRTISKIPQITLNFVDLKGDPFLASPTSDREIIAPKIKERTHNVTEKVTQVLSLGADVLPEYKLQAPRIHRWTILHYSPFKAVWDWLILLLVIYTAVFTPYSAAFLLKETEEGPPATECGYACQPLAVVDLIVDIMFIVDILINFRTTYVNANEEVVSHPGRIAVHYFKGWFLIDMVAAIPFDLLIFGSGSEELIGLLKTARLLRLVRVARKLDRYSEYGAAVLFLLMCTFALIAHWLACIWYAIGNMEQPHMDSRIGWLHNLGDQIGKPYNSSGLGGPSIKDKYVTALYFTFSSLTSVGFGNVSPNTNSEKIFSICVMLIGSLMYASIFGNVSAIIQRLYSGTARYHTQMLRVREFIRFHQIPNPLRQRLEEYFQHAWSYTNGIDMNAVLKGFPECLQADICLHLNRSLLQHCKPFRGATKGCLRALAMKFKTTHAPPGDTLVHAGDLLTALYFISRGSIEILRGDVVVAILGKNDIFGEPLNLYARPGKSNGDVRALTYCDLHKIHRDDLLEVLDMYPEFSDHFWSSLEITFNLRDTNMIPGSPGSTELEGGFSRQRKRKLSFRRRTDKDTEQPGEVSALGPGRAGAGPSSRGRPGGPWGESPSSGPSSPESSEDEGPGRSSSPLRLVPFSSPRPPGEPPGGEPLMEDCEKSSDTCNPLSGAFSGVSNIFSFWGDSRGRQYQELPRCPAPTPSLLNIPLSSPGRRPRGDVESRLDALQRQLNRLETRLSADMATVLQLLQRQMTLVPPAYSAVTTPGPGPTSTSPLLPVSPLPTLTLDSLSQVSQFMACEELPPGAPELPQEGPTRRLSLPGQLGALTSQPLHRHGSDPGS

Structure (SMILES)	hERG current change (%, negative = inhibition) at 10uM [%]
C/C(=N/NC(=O)c1ccc(Br)o1)C(C)C	-1.43
C=C1SC(=Nc2c(C)cccc2Cl)N(C(=O)c2sc3ccccc3c2Cl)C12CCCCC2	25.8
CCOc1ccc(C(=O)Nc2cc(S(=O)(=O)Nc3ccccc3Cl)ccc2N2CCOCC2)cc1	6.95
Cc1cccc(Nc2nc3c(s2)CCCC3)c1	-8.11
Cc1cccc(NC(=O)C2CCC(CNC(=O)[C@@H]3Cc4ccccc4CN3)CC2)c1 (some centres unmarked)	-2.36
O=C(CSc1nn(-c2ccccc2)c(=S)s1)Nn1cnnc1	14.8
COc1ccc(NC(=O)CN2CCN(CC(=O)Nc3ccccc3Cl)CC2)c(OC)c1	-78
CCCC(=O)c1ccc(N2CCCC2)c(F)c1	6.96
Cc1ccc(Cl)cc1NS(=O)(=O)c1ccc2oc(=O)ccc2c1	-25.7
CCN(CC)CCn1c2c(c(SCC(=O)Nc3nc(C)cs3)nc1=O)CCC2	-48.7
Cc1ccc(N(CC(=O)NC2CCCCC2)C(=O)c2ccc(C)s2)cc1	-11.2
COc1ccc(N2CC(C(=O)N3CCC4(CC3)CC(=O)c3ccccc3O4)CC2=O)cc1 (centres unmarked)	-78.1
CN1CCN(C(=S)Nc2ccc([N+](=O)[O-])cc2)CC1	-23.1
Cc1cccc(OCC(=O)Nc2ccc(S(=O)(=O)Nc3onc(C)c3C)cc2)c1C	13.3
COc1ccc(/C=N/n2cnc3c([nH]c4ccc(C)cc43)c2=O)cc1CN1CCCC1	-63.2
CCOC(=O)c1cc2c(=O)n3ccccc3nc2n(C(C)C)c1=NC(=O)c1ccco1	-56.8
CCN1CCN(CCNC(=O)c2ccc(/C=C3/Sc4ccccc4N(Cc4cccc(C)c4)C3=O)cc2)CC1	-22
COc1cc(C(=O)N2CCN(c3ccccc3OC)CC2)c([N+](=O)[O-])cc1OC	18.5
COC(=O)c1sccc1NC(=S)NCc1ccc(Cl)cc1	9.11
CCOc1ccc(OCC)c(S(=O)(=O)NCc2ccccn2)c1	-1.02
Cc1ccccc1OCCC(=O)N(CC(C)C)c1c(N)n(Cc2ccccc2)c(=O)[nH]c1=O	-64.4
COc1ccc(CNc2nc3ccccc3n2Cc2ccccc2)cc1OC	-44.7

Structure (SMILES)	hERG current change (%, negative = inhibition) at 10uM [%]
C/C(=N\NS(=O)(=O)c1cccc([N+](=O)[O-])c1)c1cc2ccccc2o1	-2.61
O=C(c1ccccc1)N1CCN(c2ccc([N+](=O)[O-])c(NCC3CCCO3)c2)CC1 (centres unmarked)	-76.9
Clc1ccc(CNc2nc(CN3CCOCC3)nc3scc(-c4ccccc4)c23)cc1	-9.73
COc1ccc(-n2ncc3c2CC(C)(C)CC3NC(=O)c2cnc(C)cn2)cc1 (centres unmarked)	-4.41
CC1=C(C(=O)OC(C)C)C(c2ccncc2)n2ncnc2N1 (centres unmarked)	0.568
COc1ccc(Cl)cc1NC(=O)NCC1CCN(Cc2ccccc2F)CC1	-37.7
O=C(N/N=C/c1cn(-c2ccccc2)nc1-c1ccc2c(c1)OCCO2)c1ccncc1	15.2
CC(=O)N1CCC(N(CCCOC(C)C)S(=O)(=O)c2ccc([N+](=O)[O-])cc2)CC1	-35.3
CCCc1nnc(NC(=O)CCC(=O)NCc2ccccc2OC)s1	21.4
CN1CCN(c2ccc(NC(=O)c3ccco3)cc2Cl)CC1	-16.8
O=C(O)Cc1sc(Nc2ccc(F)cc2)nc1-c1cccs1	15.3
C(=C\c1ccccc1)/CN1CCN(Cc2nc(Cc3ccccc3)no2)CC1	-65.1
Cn1nc(C(=O)NC2CCCC2)c2ccccc2c1=O	1.63
CC(C)(C)CN1CCN(Cc2cccnc2)CC1CCO (centres unmarked)	13.6
CCC(=O)N1CCc2cc(S(=O)(=O)CCC(=O)N3CCN(c4ccccc4)CC3)ccc21	3.15
O=C(/C=C/c1ccccc1[N+](=O)[O-])N1CCOCC1	15.5
COc1cccc(C(=O)C2CCCN(Cc3cccc(C)n3)C2)c1 (centres unmarked)	-53.4
Cc1ccc(C2=NN(CC(=O)O)C(=O)CC2)cc1	-51.4
CO/N=C/c1cccn1-c1nccc(OC)c1C#N	19.1
CC1CCN(c2ccc3nnc(CCC(=O)Nc4cc(F)ccc4F)n3n2)CC1	-37.5
Cn1ncc(Br)c1C(=O)N/N=C/c1cccc(OC2CSC2)c1	-8.23
COc1ccc(CNC(=O)C(=O)N2CCC3(CC2)OCCN3S(=O)(=O)c2ccc(C)cc2)cc1	-29.9
